PubChem BioAssay AID588856 (National Center for Advancing Translational Sciences (NCATS), 2011)
Out of some 410,000 compounds screened, about 3,100 (0.76%) were called active. For the sample, actives were picked, then their nearest neighbours and some compounds at random. Unmarked numbers belong to inactive results. Calls come from the whole dose curve; as a rule, active = well fitted cell-killing curve with a large enough effect; inactive = no such curve, though single readings can be large or run the other way.

Assay: qHTS for Inhibitors of TGF-b: Cytotox Counterscreen
Details: HepG2 CAGA-GFP viability, ATP luminescence, 18 h; series mostly up to 46.1 µM; activity change, negative = cytotoxicity: at the top concentration
Outline: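 HepG2 CAGA-GFP cells (1000/well, DMEM with 1% FBS) received compound, then TGF-beta at 500 pg/mL final, and were incubated 18 hours at 37 degrees C. Viability was read by CellTiter-Glo luminescence. Media-only wells were set as complete cell-killing and DMSO as no toxicity.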
Potency is the fitted concentration of half-maximal effect.

| Structure (SMILES) | activity change, negative = cytotoxicity [%] | Potency |
| --- | --- | --- |
| Cc1nc2c(OCc3ccc(Cl)cc3Cl)cccn2c1N(C)CC1CC1 | – | 11.2 µM (active) |
| CC(=O)c1ccc(NC(=O)C2CCN(S(=O)(=O)c3c(C)noc3/C=C/c3ccc(C)cc3)CC2)cc1 | 6.96 | – |
| Cc1cccc(-n2c(SCC(N)=O)nc3c(oc4ccccc43)c2=O)c1 | -24.7 | – |
| COCCn1c(SCC(=O)Nc2nc(C)cs2)nnc1C(C)C | – | 11.2 µM (active) |
| Cc1c(CN2CCC(CO)(CCOc3ccccc3)CC2)[nH]c2ccc(Cl)cc12 | – | 20 µM (active) |
| COc1cc(OC)c(NC(=O)c2cnc(N3CCCC3)nc2C)cc1Cl | -15.2 | – |
| COc1cc(OC)c(/C=C/c2ccnc3ccccc23)c(OC)c1 | -60.5 | – |
| Fc1ccc(-c2nc(Nc3cccc(Cl)c3)nc3c2COc2ccccc2-3)cc1 | 1.34 | – |
| CN(C(=N)N)c1ccc(/C=C2\C=Cc3ccccc32)cc1 | -36.8 | – |
| COc1ccc(CNC(=O)c2cc3c(-c4ccccc4F)nn(C)c3s2)c(OC)c1 | -22.9 | – |
| CN(Cc1ccccc1)c1ncnc2onc(-c3ccc(F)cc3)c12 | -7.14 | – |
| CCCCc1nn2c(=O)cc(COC(=O)c3cccc(NC(=O)COc4ccccc4)c3)nc2s1 | -3.96 | – |
| Cc1ccc(CN2CCC(CNC(=O)c3cnn(-c4ccc(C)cc4)c3C3CCN(C(=O)OC(C)(C)C)CC3)CC2)cc1 | -71.7 | – |
| Cc1cccc(N2CCN(C(=O)c3ccc(Nc4nc5ccccc5n5nnnc45)cc3)CC2)c1C | -1.95 | – |
| CCN(CC)S(=O)(=O)c1ccc(NC(=O)c2cccnc2Cl)c(NC(=O)c2cccnc2Cl)c1 | – | 12.6 µM (active) |
| Cc1nnc(NC(=O)CSc2nccn2-c2cccc(C)c2C)s1 | -20.3 | – |
| Cc1ccc(C(NC(=O)C2CCN(CCOc3ccc(Cl)cc3Cl)CC2)c2ccccn2)cc1 (centres undefined) | – | 20 µM (active) |
| Cc1ccc(N2C(=O)C3N=NN(CC(=O)N4N=C(c5cccc6ccccc56)CC4c4ccccc4)C3C2=O)cc1 (centres undefined) | -12.9 | – |
| Cc1cccc(OCC(O)CN2CCN(CCN3C(=O)c4cccc5cccc(c45)C3=O)CC2)c1C (centres undefined) | – | 12.6 µM (active) |
| COc1cccc(Cn2c(CNS(=O)(=O)c3ccc(Cl)s3)nc3cccnc32)c1 | -23.5 | – |
| O=C(Cc1ccc(Br)cc1)NCCN1CCOCC1 | 4.13 | – |
| COc1cccc(CNc2nccn(-c3ccc(OC)c(OC)c3)c2=O)c1 | 4.25 | – |
| Cc1cc(C)cc(Nc2ncnc3onc(-c4ccc(F)cc4)c23)c1 | -30.7 | – |
| CNC(=O)[C@]1(C(F)(F)F)C[C@H](CCc2ccccc2)CCCO1 | -7.33 | – |
| Cc1ccc(N(Cc2cc(=O)[nH]c3ccccc23)C(=O)CCl)cc1 | – | 17.8 µM (active) |

| Structure (SMILES) | activity change, negative = cytotoxicity [%] | Potency |
| --- | --- | --- |
| CCN(CC(=O)Nc1c(F)cccc1F)C(=O)c1ccc(S(=O)(=O)N2CCCCC2)cc1 | 2 | – |
| CCCc1nc2scc(-c3ccc(C)cc3)c2c(=O)n1N | 26.8 | – |
| COc1ccc(C)cc1Nc1nc2ccccc2c2nnc(C)n12 | -7.92 | – |
| O=C(NCCN1CCN(Cc2ccccc2)CC1)c1cc2c(=O)[nH]c3ccccc3c2s1 | -58.5 | – |
| COc1ccc(/C=C/c2ccccn2)cc1OC | 0.583 | – |
| CCOc1ccc(-c2n[nH]c3c2C(c2ccccc2OC)N(c2ccc(Br)cc2)C3=O)cc1 (centres undefined) | -17.9 | – |
| COc1ccc(Cn2ccc3nc(C)c(C(=O)Nc4ccc(C)c(F)c4)cc3c2=O)cc1 | 0.457 | – |
| Cc1ccc(Cn2cnc3c(cnn3C(C)(C)C)c2=O)c(F)c1 | -24 | – |
| COC(=O)c1cc(C)sc1NC(=O)CC1Nc2ccccc2NC1=O (centres undefined) | -1.34 | – |
| Cc1cc2oc3ccc(NCCC4CCCN4C)cc3c(=O)c2cc1C (centres undefined) | – | 10 µM (active) |
| O=C(CSc1ccccc1)Nc1cc(Cl)ccc1Oc1ccccc1 | -3.19 | – |
| COc1ccc(Cl)cc1NC(=O)C(C)Sc1nc2c(c(=O)[nH]1)CCCC2 (centres undefined) | -11.4 | – |
| CCS(=O)(=O)c1nc(S(=O)(=O)c2ccc(C)cc2)c(NCc2ccc(Cl)cc2)s1 | -1.56 | – |
| O=C(CSc1nc2nccnc2c(=O)n1CCc1c[nH]c2ccccc12)Nc1ccccc1F | -24.6 | – |
| O=C(Cn1c(=O)nc(-c2ccccc2)c2cc(Cl)ccc21)NCc1ccc(Cl)cc1 | -12.1 | – |
| CCc1ccc(-c2nn(-c3ccccc3)cc2CSC(=N)N)cc1 | – | 17.8 µM (active) |
| CCc1cccc(NC(=O)c2cc(-c3ccccc3)n[nH]2)c1 | -12.5 | – |
| O=C1C[C@H]2C=CCc3cccc(c32)CN1Cc1ccccc1 | -36.9 | – |
| CC(C)=CCCC1(C)C=Cc2c(ccc3c2[nH]c2cc(O)c(C)cc23)O1 (centres undefined) | – | 15.8 µM (active) |
| Cc1oc2ncn(CC(C)C)c(=O)c2c1C(=O)N1CCN(c2ccccc2F)CC1 | 3.12 | – |
| CC(C)S(=O)(=O)c1oc(-c2ccc(F)cc2)nc1S(=O)(=O)c1ccc(F)cc1 | – | 2 µM (active) |
| N#CCC(=O)N/N=C/c1cn(Cc2ccc3ccccc3c2)c2ccccc12 | – | 3.55 µM (active) |
| O=C(O)c1ccc(Cn2c(SCc3ccc(F)cc3)nc3ccncc32)cc1 | -0.167 | – |
| O=C(c1ccc2ccccc2n1)N1CCN(c2ccccc2Cl)CC1 | -2.3 | – |
| Cc1ccc2ccc3c(c2n1)NS(=O)(=O)c1ccccc1-3 | 28.5 | – |

| Structure (SMILES) | activity change, negative = cytotoxicity [%] | Potency |
| --- | --- | --- |
| O=C(NCCCN1CCN(c2ccc(F)cc2)CC1)Nc1ccc([N+](=O)[O-])cc1 | -35.1 | – |
| COc1ccc(CCN2C(=O)c3[nH]nc(-c4ccccc4O)c3C2c2ccc(C)cc2)cc1OC (centres undefined) | -76.8 | – |
| O=C(NCCc1ccc(Cl)cc1)c1ccc2c(c1)N(Cc1ccc(F)cc1)C(=O)CS2 | -17.8 | – |
| COc1cc(/C=C/C(=O)O)cc(S(=O)(=O)Nc2ccccc2SC)c1OC | 22.3 | – |
| CN(Cc1ccccc1)c1ccc(/C=C/c2ccnc3ccccc23)cc1 | -29.2 | – |
| O=C(O)c1ccc(Nc2nc(-c3ccccc3)c3cc(Br)ccc3n2)cc1 | 1.26 | – |
| COc1ccc2oc(-c3ccc(C)c(NC(=O)c4sc5ccccc5c4Cl)c3)nc2c1 | -8.16 | – |
| COc1ccc(C2CC(c3cccc(OC)c3)=NN2c2ccc(S(N)(=O)=O)cc2)cc1 (centres undefined) | -33.7 | – |
| Cc1ccc(Cl)cc1NC(=O)/C(C#N)=C\c1cn(Cc2ccc(F)cc2)c2ccccc12 | -32.7 | – |
| COc1ccc(-c2nc3cc(C)ccn3c2NC2CCCCC2)cc1SC1CCCCC1 | -20.8 | – |
| CCOC(=O)c1ccc(N2C(=O)c3n[nH]c(C)c3C2c2ccc(O)c(OC)c2)cc1 (centres undefined) | -22.1 | – |
| CCCCC(CCCC)c1ccc(C=Nc2ccc(/C=C/c3ccnc4ccccc34)cc2)cc1 | -13.4 | – |
| Cc1ccccc1CN1CCC(C(=O)Nc2ccc(Oc3cccnc3)cc2)CC1 | -16.9 | – |
| COC(=O)c1scc(-c2ccccc2)c1S(=O)(=O)Nc1ccccc1 | -17.3 | – |
| Cc1ccc(S(=O)(=O)N(CCCN(C)C)Cc2ccc3c(c2)OCO3)cc1 | -7.76 | – |
| CN1C(=O)c2[nH]nc(-c3ccc(F)cc3)c2C1c1ccccn1 (centres undefined) | -6.9 | – |
| CCOc1ccc2nc(N3CCC(C(=O)Nc4cc(C)ccc4C)CC3)sc2c1 | -20.6 | – |
| CN1c2ccc(Cl)cc2-c2nc(SCC(=O)Nc3cc(F)ccc3F)ncc2S1(=O)=O | -5.61 | – |
| CCOc1ccccc1C(=O)NC1(C(F)(F)F)NC(=O)N(CCc2ccc(OC)c(OC)c2)C1=O (centres undefined) | 2.01 | – |
| CC(C)NC(=O)C1CCC(Cn2c(=O)c3sccc3n(Cc3ccc(F)cc3)c2=O)CC1 (centres undefined) | -3.48 | – |
| COc1cc(OC)cc(C(=O)Nc2ccc3nc(Nc4cccc(C(F)(F)F)c4)cc(C)c3c2)c1 | -36.6 | – |
| COc1ccccc1N1CCN(c2ncnc3onc(-c4cccc(Cl)c4)c23)CC1 | 1.68 | – |
| O=c1c2cc(Br)ccc2nc(-c2cccc(Cl)c2)n1O | – | 15.8 µM (active) |
| COc1ccc(C(=O)NC(Cc2ccc(OC(=O)c3ccc(OC)cc3)cc2)C(=O)O)cc1 (centres undefined) | 7.01 | – |
| O=C(Oc1ccc(-c2nc(-c3ccccn3)no2)cc1)c1ccccc1 | – | 5.01 µM (active) |

| Structure (SMILES) | activity change, negative = cytotoxicity [%] | Potency |
| --- | --- | --- |
| CCOC(=O)c1ccc(NC(=O)CC2C(=O)N(c3ccccc3)C(=O)N2Cc2cccs2)cc1 (centres undefined) | -9.2 | – |
| COc1cccc(CNCCc2c[nH]c3ccccc23)c1OCc1ccccc1F | – | 17.8 µM (active) |
| COc1cc(OC)c2c(c1C(CCN1CCCCC1)c1ccc(N(C)C)cc1)OC(=O)CC2c1ccc(N(C)C)cc1 (centres undefined) | 4.96 | – |
| Oc1c(Cl)cc(Cl)c(Cl)c1Cc1c(O)c(Cl)cc(Cl)c1Cl | – | 10 µM (active) |
| CCOc1ccc(C(=O)/C=C/c2cn(CC(O)CN3CCCCCC3)c3ccccc23)cc1 (centres undefined) | – | 11.2 µM (active) |
| COC(=O)c1ccc(NC(=O)CN(c2ccc(C)cc2)S(=O)(=O)c2c(C)n[nH]c2C)cc1 | -4.61 | – |
| CCCn1c(SCC(=O)c2ccc3c(c2)OCCO3)nnc1C(C)C | – | 10 µM (active) |
| COc1c(Cl)cc(Cl)cc1C(=O)Nc1cccc2cccnc12 | -2.38 | – |
| CCC(=O)N1CCc2cc(Br)cc(S(=O)(=O)CCC(=O)NCCc3ccc(OC)c(OC)c3)c21 | 5.48 | – |
| COc1ccc(CCNC(=O)c2cnc3sc(N4CCCCCC4)nn3c2=O)cc1OC | 4.28 | – |
| CCOC(=O)CSc1nc2c(c(=O)n(Cc3ccccc3Cl)c(=O)n2C)n1C | -17.5 | – |
| Cc1ccc(C)c2sc(NC(=O)c3ccc(S(=O)(=O)N4CCCC4)cc3)nc12 | -17.3 | – |
| COc1ccccc1CNC(=O)CCn1c(=O)c2ccccc2n(CC(=O)Nc2cccc(Cl)c2)c1=O | -16.8 | – |
| CCCCn1nc(C(=O)Nc2cccc(C(=O)NC3CC3)c2)c2ccccc2c1=O | 0.488 | – |
| CC(C)c1ccc2oc(-c3cc(NC(=O)c4cccs4)ccc3Cl)nc2c1 | -4.59 | – |
| S=C(NCCCc1cnc[nH]1)NCCCN(Cc1ccc(Cl)c(Cl)c1)c1ccc(Br)cn1 | – | 10 µM (active) |
| CCOC(=O)c1c(C)[nH]c(C)c1C(=O)COC(=O)/C=C/c1cccc([N+](=O)[O-])c1 | 6.06 | – |
| CN(CCC#N)c1ccc(C=O)cc1 | -6.52 | – |
| CCc1ccc(CNC(=O)c2cc3cc4ccc(OC)cc4nc3o2)cc1 | 3.03 | – |
| CC(C)Nc1nc(NCCOc2ccccc2Cl)c2sccc2n1 | -68.9 | – |
| CC(C)c1ccc2c(c1)c(SC(C)(C)C)c(CC(C)(C)C(=O)O)n2Cc1ccc(Cl)cc1 | – | 10 µM (active) |
| Cc1cccc(-n2ncc(Cl)c(Cl)c2=O)c1 | – | 11.2 µM (active) |
| O=C1C=CC(=O)N1c1ccc(N2CCCCC2)cc1 | – | 17.8 µM (active) |
| O=c1[nH]c2cc(Br)ccc2n2cccc12 | 0.445 | – |
